Screening results as filed in PubChem BioAssay.
An excerpt weighted towards active compounds, which were near 5.2% of everything screened.
EphB4 antag: EphB4-ephrin-B2 interaction antagonists, primary screen, biochemical, TNYL-RAW peptide probe, fluorescence polarization; Ephrin type-B receptor 4 (Homo sapiens), P54760; EphB4 LBD / TNYL-RAW-Alexa532 peptide; inhibition, % at 7 µM; 97,000 tested, 0.15% active;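 active = inhibition above the screen-wide mean inhibition plus 3 SD, cut at about 15% in these data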
Target sequence (P54760 whole entry, looked up, the tested form may be a part): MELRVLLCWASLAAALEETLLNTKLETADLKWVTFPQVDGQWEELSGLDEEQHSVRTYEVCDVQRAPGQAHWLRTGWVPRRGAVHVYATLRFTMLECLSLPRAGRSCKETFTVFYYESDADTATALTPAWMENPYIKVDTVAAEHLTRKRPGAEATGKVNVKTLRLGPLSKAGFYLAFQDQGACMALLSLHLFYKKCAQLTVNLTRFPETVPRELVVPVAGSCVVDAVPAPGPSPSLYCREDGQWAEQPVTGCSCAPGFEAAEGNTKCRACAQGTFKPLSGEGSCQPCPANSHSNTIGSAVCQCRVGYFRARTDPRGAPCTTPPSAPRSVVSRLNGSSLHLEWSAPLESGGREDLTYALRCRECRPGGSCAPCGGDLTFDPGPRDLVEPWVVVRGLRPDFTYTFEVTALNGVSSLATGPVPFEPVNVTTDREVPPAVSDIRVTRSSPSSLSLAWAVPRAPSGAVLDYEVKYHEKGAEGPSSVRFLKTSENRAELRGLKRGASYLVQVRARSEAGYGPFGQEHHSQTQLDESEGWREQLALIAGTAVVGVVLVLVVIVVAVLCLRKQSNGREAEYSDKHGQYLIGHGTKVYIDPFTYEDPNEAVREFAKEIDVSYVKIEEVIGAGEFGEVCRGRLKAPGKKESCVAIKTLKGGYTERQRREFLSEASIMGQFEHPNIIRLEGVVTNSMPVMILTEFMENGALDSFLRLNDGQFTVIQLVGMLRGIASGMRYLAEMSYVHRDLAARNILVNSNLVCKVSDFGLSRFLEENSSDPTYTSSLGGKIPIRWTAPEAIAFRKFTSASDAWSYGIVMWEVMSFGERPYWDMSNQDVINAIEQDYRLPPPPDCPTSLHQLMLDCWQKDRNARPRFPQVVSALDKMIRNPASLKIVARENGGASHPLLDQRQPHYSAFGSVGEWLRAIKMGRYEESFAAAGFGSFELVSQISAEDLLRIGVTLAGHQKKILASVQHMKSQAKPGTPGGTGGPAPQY
Candida biofilm: clotrimazole potentiators killing Candida biofilms, primary screen, with clotrimazole, Alamar Blue; C. albicans biofilm + clotrimazole; inhibition, % at 6 µM; 85,000 tested, 0.14% active; AID 834, 2007;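 active = inhibition above 20%; inactive = inhibition below 20%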;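 also: preformed 24 hr biofilms exposed to compound for 48 hr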
PostGolgi ctrl: growth inhibition of yeast control strain, primary screen, counter-screen for post-Golgi transport modulator project; efflux-deficient yeast background strain, growth absorbance A615, 16 h; inhibition, % at 10 µM; 98,000 tested, 5% active
PostGolgi yeast: phenotypic screen on post-Golgi transport, primary screen; post-Golgi transport phenotypic cell assay; inhibition, % at 10 µM; 98,000 tested, 0.9% active;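 also: yeast cells grown in 1536-well plates; yeast grown about 18 h at 30C before absorbance read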
Hits are given with their value; - = inactive; . = no result shown. Rule as the data show it, unless noted: active = inhibition above about 30%; inactive = the rest.

SMILES	EphB4 antag	Candida biofilm	PostGolgi ctrl	PostGolgi yeast
CCCSc1oc(-c2ccco2)nc1S(=O)(=O)c1ccccc1	-	-	33	-
Cc1nnc(SCCn2c(N3CC(C)CC(C)C3)nc3c2c(=O)[nH]c(=O)n3C)s1 (stereo not drawn)	-	-	-	-
CC1CCN(S(=O)(=O)c2ccc(NC(=O)Cc3cccs3)cc2)CC1	-	-	-	-
CCN(CC(=O)Nc1c(C(=O)OC)[nH]c2ccc(C)cc12)c1ccc2c(c1)OCO2	-	-	52.8	-
Cc1ccc(C(=O)NCCNc2ccc(Cl)cc2[N+](=O)[O-])o1	-	.	31	-
CCN(CC)CCCN(Cc1cc2cc(OC)ccc2[nH]c1=O)C(=O)Nc1ccc(F)cc1	-	-	-	-
COC(=O)CNC(=O)Cc1c(F)cccc1Cl	-	-	-	-
Cc1cccc(Oc2ncc(-c3ccc(Cl)cc3)cn2)c1	-	.	-	-
Fc1ccccc1COc1ccc(Br)cc1CNCc1ccncc1	-	.	97	99
Cc1sc2ncn(C(C)C(=O)OC3CCCCC3)c(=O)c2c1C (stereo not drawn)	-	.	-	-
N#CC(c1cccc(Cl)c1)c1ccc2c(C(F)(F)F)cc(C(F)(F)F)nc2n1 (stereo not drawn)	-	-	101.6	99.4
COc1ccc(S(=O)(=O)N2CCC(C(=O)N3CCc4ccccc4C3)CC2)cc1Cl	-	-	48.7	-
CCn1c2ccccc2c2nnc(SCc3ccc(C(=O)OC)o3)nc21	-	-	42	-
CC(C(=O)NCc1ccco1)n1cc(C(=O)c2ccco2)c2ccccc21 (stereo not drawn)	-	-	-	-
S=C(c1ccc(Br)cc1)N1CCN(Cc2ccccc2)CC1	-	.	33	-
O=C1c2ccccc2C(=O)N1CCC1=CCCCC1	-	-	-	-
